Test results: PubChem BioAssay
Unmarked numbers belong to inactive results. For some of these results: Entries with a potency or affinity are not part of this list. Calls of active or inactive are those of the source. Unless noted, no rule for the calls is given here.

What was measured:
[1] = antimalarial activity against Dd2 strain (AID 2302;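 active = growth inhibition above 50% at the single 2 µM test dose, taken to imply half-maximal potency below 2 µM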;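 also: 0% = DMSO untreated growth and 100% = chloroquine plus artemisinin killed control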); settings: P. falciparum Dd2 in RBCs, LDH growth readout, 72 h; at 2 µM; active compounds read high
[2] = HepG2 cytotoxicity, primary screen, cytotoxicity control for P. falciparum antimalarial project, cell-based, ATP luminescence (AID 2303;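 active = inhibition above 50%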;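 also: 0% = DMSO wells and 100% = digitonin-killed cells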); settings: HepG2 viability, 24-48 h, at 10 µM, active compounds read high
[3] = biological target: L-lactate dehydrogenase (Plasmodium falciparum (isolate CDC / Honduras)) (UniProt Q27743); assay: PfLDH activity inhibition – cell lysate, 3D7 strain, counter-screen for P. falciparum growth inhibition project (AID 2304);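 also: 0% = vehicle and 100% = reference inhibitor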; settings: P. falciparum 3D7 crude extract, LDH APAD/NBT absorbance; at 2 µM; active compounds read high
[4] = inhibition of 3D7 malaria parasite growth – strain 3D7 (AID 2306);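 also: 0% = DMSO wells and 100% = chloroquine plus artemisinin control wells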; settings: P. falciparum 3D7 erythrocytic growth, LDH absorbance, 72 h; at 2 µM; active compounds read high
[5] = biological target: Calcium-dependent protein kinase 1 (Plasmodium falciparum (isolate 3D7)) (UniProt P62344); assay: PfCDPK1 kinase inhibitors, biochemical, TCAMS library (AID 1159585; cut-off not given, nearly all actives have IC50 up to about 0.98 µM;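 also: inhibitors leave more ATP so luminescence rises with inhibition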); settings: recombinant PfCDPK1, Kinase-Glo ATP depletion luminescence
[6] = biological target: Plasmodium falciparum protein kinase 6 (PK6, PF3D7_1337100) (UniProt Q8IDW1); assay: PfPK6 kinase inhibitors, biochemical, TCAMS library (AID 1159586); settings: recombinant PfPK6, Kinase-Glo ATP depletion luminescence
[7] = biological target: Protein kinase 7 (PK7), Plasmodium falciparum 3D7 (PF3D7_0213400) (UniProt Q7YTF7); assay: inhibition of Plasmodium PK7 catalytic activity – biochemical, TCAMS antimalarial set, Kinase-Glo luminescence (AID 1159587); settings: recombinant PfPK7, Kinase-Glo ATP depletion luminescence
[8] = biological target: Calcium-dependent protein kinase 4 (Plasmodium falciparum (isolate 3D7)) (UniProt Q8IBS5); assay: PfCDPK4 kinase inhibitors, biochemical, TCAMS library (AID 1159588; cut-off not given, nearly all actives have IC50 up to about 0.91 µM); settings: recombinant PfCDPK4, Kinase-Glo ATP depletion luminescence
Calcium-dependent protein kinase 4 (Plasmodium falciparum (isolate 3D7)), sequence (Q8IBS5 whole entry, looked up): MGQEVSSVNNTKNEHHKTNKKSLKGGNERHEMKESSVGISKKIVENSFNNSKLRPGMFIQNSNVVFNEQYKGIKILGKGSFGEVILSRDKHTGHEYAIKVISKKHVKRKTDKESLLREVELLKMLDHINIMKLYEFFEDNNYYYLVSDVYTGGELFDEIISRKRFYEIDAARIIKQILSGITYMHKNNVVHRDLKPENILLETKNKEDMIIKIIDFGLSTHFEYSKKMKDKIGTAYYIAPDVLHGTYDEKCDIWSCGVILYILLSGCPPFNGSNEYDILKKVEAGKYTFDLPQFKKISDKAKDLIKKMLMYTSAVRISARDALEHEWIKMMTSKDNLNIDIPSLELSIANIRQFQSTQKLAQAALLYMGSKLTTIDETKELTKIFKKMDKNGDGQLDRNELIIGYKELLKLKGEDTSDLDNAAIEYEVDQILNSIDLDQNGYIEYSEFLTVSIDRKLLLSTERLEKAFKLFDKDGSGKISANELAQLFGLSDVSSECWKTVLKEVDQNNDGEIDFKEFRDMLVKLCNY

Protein kinase 7 (PK7), Plasmodium falciparum 3D7 (PF3D7_0213400), sequence (Q7YTF7 1-343): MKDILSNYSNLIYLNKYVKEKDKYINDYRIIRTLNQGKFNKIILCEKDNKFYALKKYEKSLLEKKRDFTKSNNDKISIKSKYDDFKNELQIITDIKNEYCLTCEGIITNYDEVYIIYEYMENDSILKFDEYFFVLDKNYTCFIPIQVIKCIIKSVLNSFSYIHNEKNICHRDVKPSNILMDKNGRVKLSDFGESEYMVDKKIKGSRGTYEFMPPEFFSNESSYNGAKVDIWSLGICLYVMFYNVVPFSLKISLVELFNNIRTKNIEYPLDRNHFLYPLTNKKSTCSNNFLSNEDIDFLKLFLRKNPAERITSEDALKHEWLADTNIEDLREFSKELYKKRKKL
L-lactate dehydrogenase (Plasmodium falciparum (isolate CDC / Honduras)), sequence (Q27743 whole entry, looked up): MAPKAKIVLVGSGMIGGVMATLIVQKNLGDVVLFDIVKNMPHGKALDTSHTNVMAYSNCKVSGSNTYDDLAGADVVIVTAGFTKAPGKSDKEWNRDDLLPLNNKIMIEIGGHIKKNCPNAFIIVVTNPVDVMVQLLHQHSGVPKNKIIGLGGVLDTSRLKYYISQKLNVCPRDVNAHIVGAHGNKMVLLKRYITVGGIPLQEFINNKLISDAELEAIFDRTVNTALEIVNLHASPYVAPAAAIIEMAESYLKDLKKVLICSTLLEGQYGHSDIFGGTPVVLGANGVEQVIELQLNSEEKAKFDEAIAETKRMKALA
Calcium-dependent protein kinase 1 (Plasmodium falciparum (isolate 3D7)), sequence (P62344 whole entry, looked up): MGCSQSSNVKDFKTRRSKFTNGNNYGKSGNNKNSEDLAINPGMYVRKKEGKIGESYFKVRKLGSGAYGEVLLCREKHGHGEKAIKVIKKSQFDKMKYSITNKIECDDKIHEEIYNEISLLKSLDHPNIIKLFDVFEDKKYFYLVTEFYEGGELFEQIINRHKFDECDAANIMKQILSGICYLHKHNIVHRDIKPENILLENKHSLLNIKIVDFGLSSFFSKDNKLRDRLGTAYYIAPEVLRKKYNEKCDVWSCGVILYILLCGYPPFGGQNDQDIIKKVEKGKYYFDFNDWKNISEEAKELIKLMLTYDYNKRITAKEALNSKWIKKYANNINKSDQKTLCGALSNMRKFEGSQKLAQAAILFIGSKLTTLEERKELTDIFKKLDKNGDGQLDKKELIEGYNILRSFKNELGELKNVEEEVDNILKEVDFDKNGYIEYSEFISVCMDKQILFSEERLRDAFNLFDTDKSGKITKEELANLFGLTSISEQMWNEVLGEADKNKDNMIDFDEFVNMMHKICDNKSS
Plasmodium falciparum protein kinase 6 (PK6, PF3D7_1337100), sequence (Q8IDW1 1-305): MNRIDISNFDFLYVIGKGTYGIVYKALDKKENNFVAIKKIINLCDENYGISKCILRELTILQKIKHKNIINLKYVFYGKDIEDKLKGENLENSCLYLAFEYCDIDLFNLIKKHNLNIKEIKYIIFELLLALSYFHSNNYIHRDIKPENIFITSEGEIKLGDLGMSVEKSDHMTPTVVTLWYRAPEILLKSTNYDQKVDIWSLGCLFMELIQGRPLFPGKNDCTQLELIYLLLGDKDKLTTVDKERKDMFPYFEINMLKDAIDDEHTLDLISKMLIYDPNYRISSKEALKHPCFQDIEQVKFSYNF

| Structure (SMILES) | growth inhibition [1] | inhibition [2] | inhibition [3] [%] | growth inhibition [4] | outcome [5] | outcome [6] | outcome [7] | outcome [8] |
| --- | --- | --- | --- | --- | --- | --- | --- | --- |
| CS(=O)(=O)Nc1cccc(-c2cnc3[nH]cc(-c4ccc(C(=O)O)c(F)c4)c3c2)c1 | 76% (active) | 27% | 5 | 99% (active) | inactive | inactive | inactive | inactive |
| Cn1ccnc1-c1nc2ccccn2c1NCC(=O)Nc1ccccc1N1CCCCC1 | 57% (active) | 16% | -7 | 85% (active) | inactive | inactive | inactive | inactive |
| O=C(/C=C/c1c(Cl)cccc1Cl)NC1CCC(CN2CCC(Cc3cc4ccccc4[nH]3)CC2)CC1 (stereo not given) | 17% | 97% (active) | -1 | 91% (active) | inactive | inactive | inactive | inactive |
| CCCCNc1c(CC)c(C)c(C#N)c2nc3ccccc3n12 | 100% (active) | 3% | -5 | 100% (active) | inactive | inactive | inactive | inactive |
| Cc1ccc2nc(C)cc(NN=Cc3cccc([N+](=O)[O-])c3)c2c1 | 99% (active) | 0% | 1 | 102% (active) | inactive | inactive | inactive | inactive |
| Fc1ccc(Nc2n[nH]c(CNC3CCN(Cc4ccc(Cl)c(Cl)c4)CC3)n2)cc1 | 36% | 18% | 5 | 101% (active) | inactive | inactive | inactive | inactive |
| Cc1cccc(CCNC(=O)c2cc(Br)cc(N3CCN(c4ccncc4)CC3)c2)c1 | 53% (active) | 48% | 0 | 96% (active) | inactive | inactive | inactive | inactive |
| CC(C)c1cc2c(cc1O)C(Cc1ccccc1Cl)N(C)CC2 (stereo not given) | 33% | -7% | -4 | 97% (active) | inactive | inactive | inactive | inactive |
| O=C(NCC1CC1)C1CCN(C(c2ccccc2)c2nc3ccccc3s2)CC1 (stereo not given) | 49% | -3% | 8 | 92% (active) | inactive | inactive | inactive | inactive |
| N#Cc1cccc(C(=O)Nc2cccc(-c3ccc(CN4CCC(O)CC4)cc3)c2)c1 | 2% | 15% | 1 | 86% (active) | inactive | inactive | inactive | inactive |
| Cc1cc2nc(-c3ccc(OCC(=O)NCc4cccc(C(F)(F)F)c4)cc3)[nH]c2cc1C | 1% | 4% | -4 | 94% (active) | inactive | inactive | inactive | inactive |
| CSc1ccc(NC(=O)Nc2cc(C)nc3ccccc23)cc1Br | 66% (active) | 7% | -6 | 101% (active) | inactive | inactive | inactive | inactive |
| CC(C(=O)N1CCCC1)N1CCN(C(c2ccccc2)c2ccccc2)CC1 (stereo not given) | 56% (active) | -2% | 3 | 82% (active) | inactive | inactive | inactive | inactive |
| Cc1cccc2[nH]c(-c3ccc(-c4cccc(NC(=O)CCc5cnc[nH]5)c4)cc3)nc12 | 14% | 13% | 4 | 101% (active) | inactive | inactive | inactive | inactive |
| Cc1cc(NN=Cc2ccccc2[N+](=O)[O-])c2cccc(C)c2n1 | 100% (active) | -6% | 1 | 99% (active) | inactive | inactive | inactive | inactive |
| c1cc(CNC2CCN(CC3CCCCC3)CC2)cc(-n2ccnc2)c1 | 97% (active) | 3% | 1 | 102% (active) | inactive | inactive | inactive | inactive |
| COc1cccc(C(=O)NCCOc2ccccc2)c1Oc1ccccc1 | 98% (active) | 14% | -4 | 98% (active) | inactive | inactive | inactive | inactive |
| CCc1nc2nc(C)cc(Nc3cc(C)cc(C)c3)n2n1 | 96% (active) | 21% | 7 | 96% (active) | inactive | inactive | inactive | inactive |
| Cc1ccnc(NC(c2ccc(Cl)c([N+](=O)[O-])c2)c2ccc3cccnc3c2O)c1 (stereo not given) | 57% (active) | 47% | 6 | 89% (active) | inactive | inactive | inactive | inactive |
| COc1ccccc1CN1CCC(CNC(=O)c2cc(-c3cccc(C(F)(F)F)c3)cs2)C1 (stereo not given) | 1% | 25% | 4 | 84% (active) | inactive | inactive | inactive | inactive |
